Rows were chosen to be rich in hits. Some 4.8% of all compounds tested hit in one or more screens of this group.
DAX1 inh-1: inhibits human nuclear receptor DAX1; P51843; HEK293 Gal4-DAX1 luciferase reporter, luminescence; inhibition, % at 6.75 µM; hit rate 0.99% among 340,000; AID 504766;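 active means inhibition above the mean over all tested compounds plus 3 SD, cut at about 4.2% in these data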;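 further: inhibition shows as a rise in luminescence from relieved DAX1 repression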
Target sequence (P51843 207-470 limits assumed): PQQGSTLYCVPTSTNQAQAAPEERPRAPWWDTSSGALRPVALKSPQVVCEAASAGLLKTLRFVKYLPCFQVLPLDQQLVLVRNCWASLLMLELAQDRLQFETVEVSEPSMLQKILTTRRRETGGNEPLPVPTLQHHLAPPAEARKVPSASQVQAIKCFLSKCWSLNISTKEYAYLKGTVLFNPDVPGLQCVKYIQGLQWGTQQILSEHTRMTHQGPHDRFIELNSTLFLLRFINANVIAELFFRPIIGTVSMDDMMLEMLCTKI
ssDAF-12 act: activators of S. stercoralis DAF-12 nuclear receptor; HEK293 ssDAF-12/GRIP1 lit1-tk-luc reporter, luminescence; % of 3 µM dafachronic acid response; activation, % at 6.8 µM; hit rate 1% among 370,000; AID 652126;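 active means activation above the mean over all tested compounds plus 3 SD, cut at about 0.9% in these data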
SMARCA2 act: SMARCA2 function activation, primary screen; hit rate 1% among 370,000; AID 652017; MG213 cells, MMTV-luciferase reporter, dexamethasone, overnight; activation, % at 9.1 µM; in the data active means activation above about 7.8%
DAX1 inh-2: DAX1 (NR0B1) inhibition, primary screen; HEK293T StAR-luciferase reporter, SF-1/DAX-1 repression relief; AID 652010; inhibition, % at 6.8 µM; hit rate 1.1% among 370,000;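 active means inhibition above the mean over all tested compounds plus 3 SD, cut at about 3.6% in these data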;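 further: higher inhibition means more luminescence from relief of DAX-1 repression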
hcDAF12 agonist: activators of H. contortus DAF-12 nuclear receptor. hit rate 1.4% among 370,000. HEK293 hcDAF-12 lit1-tk-luc reporter, luminescence; 0% DMSO, 100% Δ7-dafachronic acid. AID 652067. activation, % at 6.8 µM;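 active means activation above the mean of all tested compounds plus 3 SD, cut at about 5.5% in these data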
hgDAF12 agonist: agonists of H. glycines DAF-12 nuclear receptor; activation, % at 6.8 µM; HEK293 GAL4-hgDAF12 UAS-luciferase reporter, agonist luminescence; normalized to butyrate control; hit rate 1.8% among 370,000;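 active means activation above a cutoff set at the mean of all screened compounds plus 3 SD, cut at about 10% in these data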
Large screens that a line does not name were inactive; ! = a repeat was not active.

COc1ccc(OC)c(Nc2nc(=O)c3cccnc3s2)c1	none (no result: ssDAF-12 act, SMARCA2 act, DAX1 inh-2, hcDAF12 agonist, hgDAF12 agonist)
Nc1nnc(SCc2nc3scc(-c4ccccc4)c3c(=O)[nH]2)s1	none
CCc1ccc(NC(=O)c2cccc(C(=O)Nc3ccc(CC)cc3)n2)cc1	none
COc1cc(-c2cc(=O)c3ccc(O)cc3o2)cc(OC)c1OC	none (no result: DAX1 inh-1)
O=C(NN=C1CCCC1)c1ccn[nH]1	hgDAF12 agonist 12
COC(=O)Cc1csc(Nc2ccc(Cl)cc2)n1	none
CCOc1ccc2nc(SCC(=O)N(C)C3CCS(=O)(=O)C3)[nH]c2c1 (stereo not given)	none
COc1ccc(NC(=O)C(=O)NCCCO)cc1Cl	DAX1 inh-1 4.5
CCOC(=O)Nc1ccc2c(c1)N(C(=O)OCCN(C)C)c1ccccc1CC2	DAX1 inh-1 5.1!
O=c1oc(-c2ccc(Br)cc2)nc2ccccc12	ssDAF-12 act 0.9
COc1ccc(/C=N/N2CCOCC2)cc1COc1ccc(Cl)cc1	SMARCA2 act 7.9
O=C(O)Cn1c(=S)sc2ccccc21	ssDAF-12 act 1.0
COCC(=O)Nc1ccc(S(=O)(=O)Nc2nccs2)cc1	DAX1 inh-1 4.4
O=C(O)c1ccccc1/C=N/NC(=O)C1CCCCC1	none
Cc1cc(N/C=C(\C#N)S(=O)(=O)c2ccc(Cl)cc2)nc(C)n1	DAX1 inh-1 4.2
O=C(/C=C/c1ccc(F)cc1)NCC1(c2ccccc2)CCOCC1	none
CCCC(=O)n1nc(-c2ccc(C)cc2)nc1NCc1ccco1	hgDAF12 agonist 13
O=C(COC(=O)CCc1nc2ccccc2c(=O)[nH]1)Nc1ccc(Cl)cn1	none
Cc1ccccc1/C=N/NC(=O)CSc1nc2ccccc2o1	none
O=C(CCCc1ccccc1)NC1CC1	hcDAF12 agonist 5.7
CSc1ncccc1C(=O)Nc1nc2ccc(S(C)(=O)=O)cc2s1	none
O=C(Cc1noc2ccccc12)Nc1ccccn1	hgDAF12 agonist 10.7
COc1ccc2nc(Nc3sc4c(c3C(N)=O)CCCC4)sc2c1	hcDAF12 agonist 6.4
O=C(NCc1nnnn1-c1ccc(F)cc1)c1ccc2ccccc2c1	none
COc1cccc(C(=O)NNc2c3ccccc3nc3ccccc23)c1	none
O=C(COc1ccccc1C(=O)c1cnn(-c2ccccc2)c1)Nc1ccc2ccccc2c1	ssDAF-12 act 1.3, hgDAF12 agonist 11.2
COc1ccc(CN2C(=O)N(c3ccc(OC)cc3)C(=O)C2CC(=O)Nc2ccccc2)cc1 (stereo not given)	none
COC(=O)c1c(C)[nH]c(/C=N/Nc2ccccc2)c1C	SMARCA2 act 14.7
Cc1ccc(NS(=O)(=O)c2ccc(Cl)c(C(=O)Nc3cccc(C(=O)O)c3)c2)cc1	DAX1 inh-1 5.4
Cc1ccc(NC(=O)NC2CCN(S(=O)(=O)c3ccc(F)cc3)CC2)cc1	none
CCn1c(=O)c(C(=O)NNS(=O)(=O)c2ccc(C)cc2)c(O)c2ccccc21	none
NS(=O)(=O)c1ccc(N/N=C/c2cn(-c3ccccc3)nc2-c2cccs2)c([N+](=O)[O-])c1	none
Cc1ccn2cc(CC(=O)O)nc2c1	none
CN(Cc1ccc(OC(F)F)cc1)C(=O)c1cccc(S(=O)(=O)N2CCN(Cc3ccccc3)CC2)c1	none
Cc1nc(-c2ccc(C(=O)N3CCCC3)cc2)cs1	hgDAF12 agonist 11
COc1ccc(NC(=S)c2ccc(N(C)C)cc2)cc1	DAX1 inh-2 3.8
Cc1cccc(Cn2cc(CN3CC(N(C)CCCOC(=O)c4cc(C)cc(C)c4)CS3(=O)=O)nn2)c1 (stereo not given)	none (no result: DAX1 inh-1)
CC(C)=CC(=O)Nc1nnc(-c2ccccc2C)s1	DAX1 inh-1 5.2
COc1ccc2cc3cc(C(=O)Nc4cc(OC)c(OC)c(OC)c4)oc3nc2c1	none
Cc1cc(C)nc(NC(=O)/C=C/c2ccccc2Cl)c1	hgDAF12 agonist 12.2
Cc1ccc(C(=O)N/N=C/c2ccc3c(c2)OCO3)o1	ssDAF-12 act 1.0, hcDAF12 agonist 5.9
O=C(Nc1ccccc1O)c1nc(Cl)ccc1Cl	ssDAF-12 act 2.5, hcDAF12 agonist 5.9
Cc1ccc2cc(CN(CC(C)C)S(=O)(=O)c3ccccc3)c(=O)[nH]c2c1	none (no result: ssDAF-12 act, SMARCA2 act, DAX1 inh-2, hcDAF12 agonist, hgDAF12 agonist)
O=C(Nc1ccccc1)Nc1ccc(Br)c(Cl)c1	hcDAF12 agonist 6.5, hgDAF12 agonist 11.7
CCOc1ccc2nc(-c3ccccc3)[nH]c2c1	hgDAF12 agonist 12
CCCCOc1ccc(C(=O)N2CCNC(=O)C2CC(=O)OC(C)C)cc1 (stereo not given)	ssDAF-12 act 1.9
O=C(COC(=O)c1n[nH]c2ccccc12)Nc1ccc(Cl)cc1[N+](=O)[O-]	none
Fc1ccc(CSc2nncn2NCc2ccccc2)cc1	DAX1 inh-1 6.9
COc1ccccc1NC(=S)N1CCC(C(=O)c2ccc(F)cc2)CC1	DAX1 inh-1 5.6
Cc1ccc2nc(N3CCN(Cc4nnnn4Cc4ccccc4)CC3)c(C#N)cc2c1	none
COc1ccccc1NC(=O)CC(=O)c1ccccc1	none
Cc1ccc(-c2nc3cc(C)c(Br)c(C)n3c2CC(C)(C)C)cc1	ssDAF-12 act 1.5, hcDAF12 agonist 6.5 (no result: DAX1 inh-1)
Oc1ccc(/C=N/Nc2ccc(C(F)(F)F)cn2)cc1	DAX1 inh-2 4.4
CC(C)(C)c1ccc(N2C(=O)Cc3c2nc(N)c(C#N)c3N)cc1	none
CC(=O)N1N=C(c2ccc(Br)cc2)CC1c1cn(C)c2ccccc12 (stereo not given)	none
CC(C)(C)NC(=O)CSc1nnc(-c2ccccn2)n1Cc1ccccc1	none
CCn1c(=O)cc(OCC(=O)N(C)C2CCCCC2)c2ccccc21	none
CCOC(=O)C1CCCN(C(=O)COc2ccccc2F)C1 (stereo not given)	none
COc1ccc(C(=O)COc2ccc(F)cc2)c(O)c1	none
CC(=O)COC(=O)C1CCN(S(=O)(=O)c2cc([N+](=O)[O-])ccc2Cl)CC1	DAX1 inh-1 4.3
CNc1ccccc1-c1nc2ccccc2n(C)c1=O	none
CC(=O)Nc1sc2c(c1C(N)=O)CCC2	none
CN(C)N1C(N)=C(C#N)C(c2cccc3ccccc23)C2=C1CC(c1ccccc1)CC2=O (stereo not given)	DAX1 inh-1 5.6
COc1ccc2nc(-c3ccccc3)[nH]c2c1	hgDAF12 agonist 13
Cc1c(Cl)cccc1NC(=O)c1cc(-c2ccccc2O)n[nH]1	none
CCOCCCNC(=O)Cn1cc2c(n1)-c1c(oc(C(=O)N3CCCC3)c1C)CC2	DAX1 inh-1 4.7
